Data on 26 compounds can be found in PubChem BioAssay AID710 (SRMLSC, 2007).

Hit rate of the full screen: of about 98,000 compounds, about 150 (0.15%) were called active. The sample as a whole holds a higher share of actives than the screen did. Values without a mark were called inactive.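 The calls were made as follows: active = growth inhibition above about 50% at one test dose (limit read from the data); inactive = the rest.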

This test can be described thus: antibacterial activity against E. coli BW25113 – strain BW25113, expanded library, OD600, primary screen (AID 710).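 Also: growth measured after 20 h incubation at 37 °C.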 To be noted: OD600 absorbance, at 100 µM, stronger effect = higher value.
Turning to `Cc1cccc(NC(=O)/C(=C\c2ccco2)NC(=O)c2ccccc2)c1`, the growth inhibition was -2%. The result for `COc1ccc(NC(=O)CSc2nc(N)c(-c3ccccc3)c(=O)[nH]2)cc1` reads -12%; that for `CCOc1ccc(C(=O)NC(C(=O)NCc2ccccn2)C(C)C)cc1` (stereo unspecified), -6%. In the case of `Cn1ncc(Br)c1C(=O)NCc1cccs1`, the growth inhibition is 5%.

In the case of `COc1ccc(C(=O)Nc2ccc(F)cc2F)cc1`, the growth inhibition was 10%. The result for `O=C(CC(O)(C(F)(F)F)C(F)(F)F)Nc1ccc(Cl)c(Cl)c1` reads 88% (active); that for `CC12c3ccccc3C(c3ccccc31)C1C(=O)N(Cc3cccnc3)C(=O)C12` (stereo unspecified), -1%. The result for `COc1ccc(NC(=O)CSc2nc(NS(=O)(=O)c3ccc(C)cc3)cc(=O)[nH]2)cc1` reads -5%.

With `S=c1nccc(-c2cc(Cl)sc2Cl)[nH]1`, the growth inhibition is 3%.

As for `CCN(CC)S(=O)(=O)c1ccc(N(C)Cc2ccc(C(F)(F)F)cc2)nc1`, the growth inhibition is -2%.

`CN1C2CCC1/C(=C\c1ccccc1Cl)C(=O)/C2=C\c1ccccc1Cl`: the growth inhibition was -3%. The value for `CCCN(Cc1cc2cccc(C)c2[nH]c1=O)S(C)(=O)=O` was 2%; that for `Cc1nnc(SCC(=O)NC2CCCC2)s1` was -2%.

`Cc1cccc(NC(=O)CSc2nc3c(c(=O)[nH]2)CCCC3)c1C`: the growth inhibition is 3%.

As to `CCc1cc(C(c2ccccc2OC)N2CCOCC2)c(NC(=O)c2ccccc2)s1` (stereo unspecified), the growth inhibition was -3%.

Regarding `CCCCc1nc(NCCN)c(C#N)c2c1CSC(C)(C)C2`, the growth inhibition is 33%. As to `CNC(=O)c1c(NC(NC(=O)c2ccco2)C(=O)c2ccc(Cl)cc2)sc2c1CCCC2` (stereo unspecified), the growth inhibition is -6%. The result for `COc1ccccc1N(C)S(=O)(=O)c1ccc(C(=O)N2CCC(C(N)=O)CC2)cc1` reads 3%; that for `COC(=O)CNS(=O)(=O)c1ccc(OC)cc1`, 1%.

With `O=C(O)CSCC(=O)Nc1cccc(C(F)(F)F)c1`, the growth inhibition is 3%. Consider `O=C(NC1CCN(C(=S)NCc2ccco2)CC1)c1ccc(F)cc1`, for which the growth inhibition was -4%. The result for `COc1ccc(-c2c(C(C)=O)c(C)nc3sc4c(=O)n(-c5ccc(C)cc5)nnc4c23)cc1` reads -14%; that for `CC(C)C(=O)Nc1cccc(NC(=S)NC(=O)C(c2ccccc2)c2ccccc2)c1`, -13%.

Regarding `CCCNC(=O)c1c(N)n(-c2ccc(S(N)(=O)=O)cc2)c2nc3ccccc3nc12`, the growth inhibition is -1%.

Turning to `CCC(=O)NC(NCC1CCCO1)C(Cl)(Cl)Cl` (stereo unspecified), the growth inhibition is 3%. The result for `COc1ccc(Nc2nc(-c3ccccc3)cs2)cc1` reads -6%.
